# Data taken from the supplement of paper PMC11018630.
# Where a name gives a salt, the structure may show the parent alone. ± gives the standard deviation of the averaged measurements. The full ranking holds about 1,100 compounds; the median of “day of extracellular matrix detachment from plate” is about 16, and the lowest 2% start at about 10. This excerpt belongs to a sample that is enriched for the lowest values.
# Test system: RDEB dermal fibroblasts EB71
# Assay: day of extracellular matrix detachment from plate (days); higher = delayed detachment (less fibrotic matrix)
# Conditions: compound concentration: 10 uM
row,Compound,day of extracellular matrix detachment from plate
1,Nc1ccc(S(=O)(=O)Nc2ncccn2)cc1 [Sodium sulfadiazine],18.2 ± 3.1
2,Nc1ccc(S(=O)(=O)Nc2ncccn2)cc1 [Sulfadiazine],12
3,N=C(N)NC(=N)N1CCOCC1 [Moroxydine HCl],19.3 ± 6.3
4,Cc1cc(-n2c(=O)[nH]c(=O)n(C)c2=O)ccc1Oc1ccc(SC(F)(F)F)cc1 [Toltrazuril],15.7 ± 2.9
5,Clc1ccc(Nc2nnc(Cc3ccncc3)c3ccccc23)cc1 [Vatalanib (PTK787) 2HCl],25
6,"CNC(=O)[C@H](Cc1c[nH]c2ccccc12)NC(=O)[C@@H](CC(=O)NO)CC(C)C [Ilomastat (GM6001, Galardin)]",15
7,CNC(=O)[C@H](Cc1ccccc1)NC(=O)[C@H](CC(C)C)[C@H](CSc1cccs1)C(=O)NO [Batimastat (BB-94)],9 ± 1.7
8,CNC(=O)[C@@H](NC(=O)[C@H](CC(C)C)[C@H](O)C(=O)NO)C(C)(C)C [Marimastat(BB-2516)],11.7 ± 1.1
9,O=c1ccc2ccc(OCCCCN3CCN(c4cccc5sccc45)CC3)cc2[nH]1 [Brexpiprazole],17
10,CC(C)[C@H](N)C(=O)OCCOCn1cnc2c(=O)nc(N)[nH]c21 [Valaciclovir HCl],15.7 ± 6.3
11,OCCOc1ccc(/C(=C(/CCCl)c2ccccc2)c2ccccc2)cc1 [Ospemifene],13
12,Cc1ccc(C(=O)C(C)CN2CCCCC2)cc1 (stereo not drawn) [Tolperisone HCl],13
13,CCCCN1CCCCC1C(=O)Nc1c(C)cccc1C (stereo not drawn) [Bupivacaine HCl],19.3 ± 6.3
14,CO[C@H]1C[C@@H]2CC[C@@H](C)[C@@](O)(O2)C(=O)C(=O)N2CCCC[C@H]2C(=O)O[C@H]([C@H](C)C[C@@H]2CC[C@@H](OCCO)[C@H](OC)C2)CC(=O)[C@H](C)/C=C(\C)[C@@H](O)[C@@H](OC)C(=O)[C@H](C)C[C@H](C)/C=C/C=C/C=C/1C [Everolimus (RAD001)],25
15,CC[C@H]1[C@@H](O)[C@@H]2[C@H](CC[C@]3(C)[C@@H]([C@H](C)CCC(=O)O)CC[C@@H]23)[C@@]2(C)CC[C@@H](O)C[C@@H]12 [Obeticholic Acid],16.3 ± 1.1
16,C#C[C@]1(O)CC[C@H]2[C@@H]3CCC4=CCCC[C@@H]4[C@H]3C(=C)C[C@@]21CC [Desogestrel],17
17,Cc1cc(C#N)cc(C)c1Oc1nc(Nc2ccc(C#N)cc2)nc(N)c1Br [Etravirine (TMC125)],18
18,C=C(c1ccc(C(=O)O)cc1)c1cc2c(cc1C)C(C)(C)CCC2(C)C [Bexarotene],9
19,CC1(C)CCC(C)(C)c2cc(NC(=O)c3ccc(C(=O)O)cc3)ccc21 [Tamibarotene],19
20,Cc1ccc([C@@H]2O[C@H](CO)[C@@H](O)[C@H](O)[C@H]2O)cc1Cc1ccc(-c2ccc(F)cc2)s1 [Canagliflozin],18
21,Oc1cc(O)c(Cl)cn1 [Gimeracil],12

row,Compound,day of extracellular matrix detachment from plate
1,O=C(O)c1cc(/N=N/c2ccc(O)c(C(=O)O)c2)ccc1O [Olsalazine Sodium],17.3 ± 2.9
2,CC(C)NC[C@H](O)COc1ccc(CCOCC2CC2)cc1 [Levobetaxolol HCl],16 ± 3.5
3,C[C@]12CC[C@H](O)CC1=CC[C@@H]1[C@@H]2CC[C@]2(C)C(n3cnc4ccccc43)=CC[C@@H]12 [Galeterone],20 ± 1.7
4,CCOC(=O)CC(=O)N1CCSC1COc1ccccc1OC (stereo not drawn) [Moguisteine],15.3 ± 2.3
5,Clc1ccc2c(c1)CCc1cccnc1C2=C1CCNCC1 [Desloratadine],28
6,NC(=O)C(c1ccccc1)(c1ccccc1)[C@@H]1CCN(CCc2ccc3c(c2)CCO3)C1 [Darifenacin HBr],23.2 ± 7.2
7,CC(C)/N=c1\cc2n(-c3ccc(Cl)cc3)c3ccccc3nc-2cc1Nc1ccc(Cl)cc1 [Clofazimine],13
8,C[C@@H]1O[C@@H](OC[C@H]2O[C@@H](Oc3c(-c4ccc(O)c(O)c4)oc4cc(O)cc(O)c4c3=O)[C@H](O)[C@@H](O)[C@@H]2O)[C@H](O)[C@H](O)[C@H]1O [Rutin],18.3 ± 8.1
9,CNC[C@H](O)[C@@H](O)[C@H](O)[C@H](O)CO [Meglumine],12
10,Cc1cccc(CN2CCN(C(c3ccccc3)c3ccc(Cl)cc3)CC2)c1 (stereo not drawn) [Meclizine 2HCl],12
11,OCCOCCN1CCN(C(c2ccccc2)c2ccc(Cl)cc2)CC1 (stereo not drawn) [Hydroxyzine 2HCl],18
12,O=C(O)COCCN1CCN(C(c2ccccc2)c2ccc(Cl)cc2)CC1 (stereo not drawn) [Cetirizine DiHCl],10.3 ± 1.1
13,C#C[C@]1(O)CC[C@H]2[C@@H]3CCC4=CC(=O)CC[C@@H]4[C@H]3C(=C)C[C@@]21CC [Etonogestrel],20
14,CC(C)Oc1ccc(-c2nc(-c3cccc4c3CC[C@@H]4NCCO)no2)cc1C#N [Ozanimod (RPC1063)],16.3 ± 1.1
15,Cc1cccc(Nc2ccncc2S(=O)(=O)NC(=O)NC(C)C)c1 [Torsemide],15.7 ± 6.3
16,CN1CCN2c3ccccc3Cc3ccccc3C2C1 (stereo not drawn) [Mianserin HCl],9.67 ± 1.1
17,NC1=NCC2c3ccccc3Cc3ccccc3N12 (stereo not drawn) [Epinastine HCl],13
18,CN1CCN2c3ncccc3Cc3ccccc3C2C1 (stereo not drawn) [Mirtazapine],12
19,C=C[C@]1(C)C[C@@H](OC(=O)CSC(C)(C)CNC(=O)[C@H](N)C(C)C)[C@]2(C)[C@H](C)CC[C@]3(CCC(=O)[C@H]32)[C@@H](C)[C@@H]1O [Valnemulin HCl],19
20,C[C@]12CC[C@@H]3c4ccc(O)cc4CC[C@H]3[C@@H]1CC[C@@H]2OC(=O)CCC1CCCC1 [Estradiol Cypionate],13
21,C[C@@H]1COC(Nc2ccc3ncnc(Nc4ccc(OCc5nccs5)c(Cl)c4)c3c2)=N1 [Varlitinib],31

row,Compound,day of extracellular matrix detachment from plate
1,C[C@H](CCC(=O)O)[C@H]1CC[C@H]2[C@@H]3[C@@H](O)C[C@@H]4C[C@H](O)CC[C@]4(C)[C@H]3CC[C@]12C [Ursodiol],10.3 ± 1.1
2,C[C@H](CCC(=O)O)[C@H]1CC[C@H]2[C@@H]3CC[C@@H]4C[C@H](O)CC[C@]4(C)[C@H]3CC[C@]12C [Lithocholic acid],15.3 ± 2.3
3,C[C@H](CCC(=O)O)[C@H]1CC[C@H]2[C@@H]3[C@H](O)C[C@@H]4C[C@H](O)CC[C@]4(C)[C@H]3CC[C@]12C [Chenodeoxycholic Acid],15.7 ± 6.3
4,CO[C@H]1/C=C/O[C@@]2(C)Oc3c(C)c(O)c4c(O)c(c(/C=N/N5CCN(C6CCCC6)CC5)c(O)c4c3C2=O)NC(=O)/C(C)=C\C=C\[C@H](C)[C@H](O)[C@@H](C)[C@@H](O)[C@@H](C)[C@H](OC(C)=O)[C@@H]1C [Rifapentine],12
5,C[C@@H]1CC(=O)NN=C1c1ccc(NN=C(C#N)C#N)cc1 [Levosimendan],19.3 ± 6.3
6,CC[C@@H](CO)NCCN[C@@H](CC)CO [Ethambutol HCl],15.3 ± 2.3
7,Cc1c(C)c2c(c(C)c1O)CC[C@@](C)(CCC[C@H](C)CCC[C@H](C)CCCC(C)C)O2 [Vitamin E],17.3 ± 2.5
8,CCOc1ccccc1OC(c1ccccc1)C1CNCCO1 (stereo not drawn) [Reboxetine mesylate],18
9,N[C@@H](CC(=O)N1CCn2c(nnc2C(F)(F)F)C1)Cc1cc(F)c(F)cc1F [Sitagliptin phosphate monohydrate],18
10,C#C[C@]1(O)CC[C@H]2[C@@H]3CCC4=CC(=O)CC[C@@H]4[C@H]3CC[C@@]21C [Norethindrone],19
11,C#C[C@]1(O)CC[C@H]2[C@@H]3CCc4cc(OC)ccc4[C@H]3CC[C@@]21C [Mestranol],10 ± 1.7
12,C#C[C@]1(O)CC[C@H]2[C@@H]3CCc4cc(O)ccc4[C@H]3CC[C@@]21C [Ethinyl Estradiol],14
13,CCC(C)(C)c1ccc(CC(C)CN2C[C@@H](C)O[C@@H](C)C2)cc1 (stereo partly drawn) [Amorolfine HCl],12
14,Cc1cc(/C=C/C#N)cc(C)c1Nc1ccnc(Nc2ccc(C#N)cc2)n1 [Rilpivirine],27
15,O[C@H]1[C@H](O)[C@@H](O)[C@H](O)[C@@H](O)[C@H]1O [i-Inositol],13
16,CS(=O)(=O)c1ccc(C(=O)Nc2ccc(Cl)c(-c3ccccn3)c2)c(Cl)c1 [Vismodegib (GDC-0449)],14.3 ± 1.1
17,COc1cccc(-c2ccc(NC(=O)C3=C(C(=O)O)CCC3)c(F)c2)c1 [Vidofludimus],16.3 ± 1.1
18,CCOc1cc([C@@H](CS(C)(=O)=O)N2C(=O)c3cccc(NC(C)=O)c3C2=O)ccc1OC,12.7 ± 2.9
19,O=C1CC[C@@H](C(=O)N2CSC[C@H]2C(=O)O)N1 [Pidotimod],15.3 ± 2.3
20,CC(C)NCC(O)c1ccc(O)c(O)c1 (stereo not drawn) [Isoprenaline HCl],11 ± 1.7
21,CNC[C@H](O)c1cccc(O)c1 [Phenylephrine HCl],12

row,Compound,day of extracellular matrix detachment from plate
1,CNC[C@@H](O)c1ccc(O)c(O)c1 [L-Adrenaline],10 ± 1.7
2,CC(C)(C)NCC(O)c1ccc(O)c(CO)c1 (stereo not drawn) [Salbutamol Sulfate],19
3,CNC[C@H](O)c1ccc(O)c(O)c1 [Epinephrine HCl],16.3 ± 4
4,CNC[C@H](O)c1ccc(O)c(O)c1 [Epinephrine Bitartrate],9
5,NC[C@H](O)c1ccc(O)c(O)c1 [Noradrenaline bitartrate monohydrate],16.7 ± 2.3
6,O=C(/C=C/C=C/c1ccc2c(c1)OCO2)N1CCCCC1 [Piperine],11 ± 1.7
7,Cc1ccsc1C(=CCCN1CCC[C@@H](C(=O)O)C1)c1sccc1C [Tiagabine hydrochloride],17.2 ± 2
8,Cc1ccsc1C(=CCCN1CCC[C@@H](C(=O)O)C1)c1sccc1C [Tiagabine],17
9,Cc1c(-c2ccnn2C)cc(C(=O)NCc2ccc(S(C)(=O)=O)cn2)c(=O)n1-c1cccc(C(F)(F)F)c1 [Alvelestat (AZD9668)],13.7 ± 1.1
10,CCCNS(=O)(=O)Nc1ncnc(OCCOc2ncc(Br)cn2)c1-c1ccc(Br)cc1 [Macitentan],9.67 ± 1.1
11,O=C(O)c1cc(=O)c2ccccc2o1 [Chromocarb],13
12,OCC(O)CN1CCN(c2ccccc2)CC1 (stereo not drawn) [Dropropizine],15
13,C=C1CC[C@H](O)C/C1=C/C=C1\CCC[C@]2(C)[C@@H]([C@H](C)/C=C/[C@H](C)C(C)C)CC[C@@H]12 [Vitamin D2],18
14,CC(=O)/N=c1/sc(S(N)(=O)=O)nn1C [Methazolamide],18
15,O=C1C(O)=C([C@H]2CC[C@H](c3ccc(Cl)cc3)CC2)C(=O)c2ccccc21 [Atovaquone],18
16,"CC[C@H](Nc1ncnc2[nH]cnc12)c1nc2cccc(F)c2c(=O)n1-c1ccccc1 [CAL-101 (Idelalisib, GS-1101)]",22.3 ± 1.1
17,O=C([O-])C(O)[C@H](O)[C@@H](O)[C@H](O)[C@H](O)CO.O=C([O-])C(O)[C@H](O)[C@@H](O)[C@H](O)[C@H](O)CO.[Ca+2] (stereo partly drawn) [Calcium Gluceptate],18
18,S=c1[nH]cnc2nc[nH]c12 [Mercaptopurine (6-MP)],15 ± 1.7
19,O=c1[nH]c(=O)n([C@H]2C[C@H](O)[C@@H](CO)O2)cc1I [Idoxuridine],23
20,COc1cc(OC)c(C(=O)CCCN2CCCC2)c(OC)c1 [Buflomedil HCl],20 ± 1.7
